Bioassay records as filed in PubChem BioAssay.
Shown are actives, neighbours in structure and some others; about 2.9% of the full set was active somewhere.
PP1 inh – counter-screen for PP5 inhibitors: inhibitors of human PP1-alpha; P62136; purified PP1alpha, OMFP fluorescence; inhibition, % at 6.7 µM; 320,000 compounds, 0.9% hits; AID 2235;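 active means inhibition above the mean inhibition of all tested compounds plus 3 SD, computed separately for each screening campaign, cut at about 15% in these data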
Granule exo inh – blocks lytic granule exocytosis; AID 651702; inhibition, % at 10 µM; 360,000 compounds, 0.66% hits; TALL-104 LAMP-1 surface exposure, flow cytometry; cells stimulated with thapsigargin and PMA;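 active means inhibition above about 55%, limit read from the data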
B2AR ag – activates human beta-2 adrenergic receptor causing internalization. Am2.2-beta2AR cells, FAP receptor internalization, flow cytometry. response, % (test concentration not listed). 340,000 compounds, 0.43% hits. AID 504454;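 active means response above a set limit, near 3 SD of response in nonfluorescent compounds, cut at about 42% in these data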
Target sequence (P07550 whole entry, looked up): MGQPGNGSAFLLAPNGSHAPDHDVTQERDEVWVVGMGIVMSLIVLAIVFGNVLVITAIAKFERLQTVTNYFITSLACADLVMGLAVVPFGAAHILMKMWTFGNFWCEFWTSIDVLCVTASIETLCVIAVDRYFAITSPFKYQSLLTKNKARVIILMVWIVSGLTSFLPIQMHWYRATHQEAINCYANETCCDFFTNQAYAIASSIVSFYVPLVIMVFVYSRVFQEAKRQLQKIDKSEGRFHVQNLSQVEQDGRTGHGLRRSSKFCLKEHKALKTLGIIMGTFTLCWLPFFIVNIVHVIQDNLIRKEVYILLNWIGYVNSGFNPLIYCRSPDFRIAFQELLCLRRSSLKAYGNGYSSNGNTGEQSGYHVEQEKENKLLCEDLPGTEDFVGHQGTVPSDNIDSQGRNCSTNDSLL
GRK2 aptamer HTS – human GRK2 inhibition via aptamer displacement. bead flow cytometry, FAM-aptamer displacement from GRK2. inhibition of aptamer binding, % at 10 µM. 330,000 compounds, 0.59% hits. AID 488847;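 active means inhibition of aptamer binding above 40%, roughly 3 SD of noise, on plates passing a quality check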;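 further: median bead fluorescence of bound FAM aptamer so fluorescent compounds give negative values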
NadD block – NadD (S. aureus) enzyme inhibition; purified NadD enzyme, colorimetric absorbance read-out; inhibition, % at 20 µM; 360,000 compounds, 0.78% hits; AID 602399; in the data active means inhibition above about 26%
Exocytosis CP01 – blocks lytic granule exocytosis; 1,500 compounds, 11% hits; inhibition, % at 10 µM; TALL-104 cells, LAMP-1 externalization, flow cytometry; stimulated with PMA plus thapsigargin; shares compounds with Granule exo inh; in the data active means inhibition above about 60%;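 further: 0% = stimulated vehicle wells and 100% = unstimulated wells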
Starred values were filed as active, the others as inactive.

Cc1ccc2sc(N(CCCN(C)C)C(=O)c3ccc(S(=O)(=O)N(C)C4CCCCC4)cc3)nc2c1C was read as PP1 inh 9.6, Granule exo inh 61.6*, B2AR ag 29.3, GRK2 aptamer HTS 0.0, NadD block 5.1 and Exocytosis CP01 36.0.
`Cc1ccc(-c2cc(C(=O)Nc3ccccc3C)c3ccccc3n2)o1` gave PP1 inh 5.2, Granule exo inh 82.5*, B2AR ag 11.3, GRK2 aptamer HTS 7.0, NadD block 17.7 and Exocytosis CP01 -4.9.
`Cc1cc(/C=N/n2cnnc2)c(C)n1-c1ccc(Cl)cc1` gave PP1 inh -3.6, Granule exo inh 0.6, B2AR ag -7.2, GRK2 aptamer HTS 0.0 and NadD block 8.5.
Screening COc1ccc(CNC(=O)COC(=O)[C@H](Cc2c[nH]c3ccccc23)NC(=O)c2cccs2)cc1 returned PP1 inh 3.0, Granule exo inh 58.1*, B2AR ag 5.3, GRK2 aptamer HTS 0.0, NadD block -2.4 and Exocytosis CP01 32.7.
`Cc1ccn2cc(-c3ccc(NC(=O)c4ccco4)cc3)nc2c1` gave PP1 inh -5.4, Granule exo inh 85.4*, B2AR ag -17.5, GRK2 aptamer HTS 1.0, NadD block -2.9 and Exocytosis CP01 -3.7.
Screening COc1ccc(CNC(=O)COC(=O)/C=C/c2cccc(Br)c2)cc1OC returned PP1 inh -3.6, Granule exo inh 9.1, B2AR ag 3.6, GRK2 aptamer HTS 0.0 and NadD block -7.7.
For CCOC(=O)c1nnn2c1nc(N(CC)CC)c1ccccc12 the results were PP1 inh -1.4, Granule exo inh 74.1*, B2AR ag 1.2, GRK2 aptamer HTS 0.0, NadD block -0.1 and Exocytosis CP01 -11.6.
COc1ccc(-c2cc(C(=O)N3CCN(C(c4ccccc4)c4ccccc4)CC3)no2)cc1 was read as PP1 inh 4.1, Granule exo inh 0.2, B2AR ag 5.8, GRK2 aptamer HTS 2.0 and NadD block 12.0.
OCc1cn(-c2ccccc2)nc1-c1ccc(-c2nn(-c3ccccc3)cc2CO)cc1 was read as PP1 inh 0.2, Granule exo inh -1.8, B2AR ag 13.0, GRK2 aptamer HTS 1.0 and NadD block 9.7.
`CSCCC(NC(=O)c1ccc(Cl)cc1Cl)C(=O)NNC(=O)c1ccncc1` (centres undefined) gave PP1 inh -4.8, Granule exo inh 0.0, GRK2 aptamer HTS 0.0 and NadD block 7.2.
`CCCNC(=O)c1ccccc1NC(=O)COc1cccc2c1OC(C)(C)C2` gave PP1 inh -1.1, Granule exo inh -1.0, B2AR ag 16.7, GRK2 aptamer HTS 1.0 and NadD block 1.1.
Screening COc1cc(-c2coc3c(C(=O)NCc4ccc(OC)c(OC)c4)cccc23)ccc1O returned Granule exo inh 66.1*, NadD block -1.0 and Exocytosis CP01 91.6*.
`CCOc1ccc(OCCOCCN2CCOCC2)cc1` gave PP1 inh -0.9, Granule exo inh -0.3, B2AR ag 3.5, GRK2 aptamer HTS 3.0 and NadD block 0.3.
For COc1ccc(C(=O)CCN2CCCC(C)C2)cc1 (centres undefined) the results were PP1 inh 0.4, Granule exo inh 70.6*, B2AR ag -1.2, GRK2 aptamer HTS 0.0, NadD block -0.8 and Exocytosis CP01 -8.8.
COc1ccccc1NC(=O)C(C)N(C)Cc1ccc(Cl)s1 (centres undefined) was read as PP1 inh -0.1, Granule exo inh 58.1*, B2AR ag -5.2, GRK2 aptamer HTS 1.0, NadD block -12.5 and Exocytosis CP01 -5.1.
Screening OCC1OC(n2cnc3c(SCc4ccccc4)nc(F)nc32)C(O)C1O (centres undefined) returned Granule exo inh 1.0, B2AR ag -2.5 and NadD block 3.2.
Screening COc1ccc(N(CC(=O)NCCSCc2ccc(Cl)cc2)S(C)(=O)=O)cc1Cl returned PP1 inh -1.5, Granule exo inh 66.8*, B2AR ag -2.5, GRK2 aptamer HTS 1.0, NadD block -5.7 and Exocytosis CP01 -0.3.
For COc1ccc(OC)c(N(CC(=O)NCCSCc2ccco2)S(=O)(=O)c2ccccc2)c1 the results were PP1 inh 0.5, Granule exo inh 85.3*, B2AR ag 3.6, GRK2 aptamer HTS 2.0, NadD block 0.0 and Exocytosis CP01 -12.6.
For CC1(OC(=O)CCc2ccccc2)C(=O)C=C2C=C(c3ccc(C#N)cc3)N(C(CO)CO)C=C2C1=O (centres undefined) the results were PP1 inh 0.5, Granule exo inh 70.6*, B2AR ag -0.3, GRK2 aptamer HTS 1.0, NadD block 1.7 and Exocytosis CP01 -4.9.
Screening COc1ccc(N(CC(=O)Nc2ccc(Cc3ccncc3)cc2)S(=O)(=O)c2ccccc2)cc1 returned PP1 inh 4.2, Granule exo inh 35.5, B2AR ag -5.6, GRK2 aptamer HTS 1.0 and NadD block 11.6.
For Cc1cc(C(=O)Nc2ccc(Nc3ccccc3)cc2)ccc1[N+](=O)[O-] the results were PP1 inh -1.1, Granule exo inh 63.9*, B2AR ag 8.9, GRK2 aptamer HTS 0.0, NadD block -4.0 and Exocytosis CP01 -3.1.
Screening COc1ccc(N2CC(C(=O)N[C@@H](CC(C)C)C(=O)NC3CCCC3)CC2=O)cc1 (some centres undefined) returned PP1 inh 0.9, Granule exo inh -9.7, B2AR ag 9.0, GRK2 aptamer HTS 0.0 and NadD block -0.4.
COc1ccc(NC(=O)N2CCCC(C(=O)NCCc3ccccc3)C2)cc1 (centres undefined) was read as PP1 inh 2.7, Granule exo inh -6.1, B2AR ag 4.8, GRK2 aptamer HTS 3.0 and NadD block -2.0.
`O=C(CN1C(=O)NC2(CCCCCC2)C1=O)c1ccc(OC(F)F)cc1OC(F)F` gave PP1 inh -0.1, Granule exo inh 5.5, B2AR ag -0.4, GRK2 aptamer HTS 0.0 and NadD block -4.6.
`COc1cc(/C=N/NC(=O)c2cc(-c3cccn3C)n[nH]2)cc(OC)c1OC` gave PP1 inh -1.4, Granule exo inh 0.0, B2AR ag -6.3, GRK2 aptamer HTS 0.0 and NadD block 12.7.
`COc1cc(CNCCc2ccccc2)cc(Cl)c1OCc1ccccc1` gave PP1 inh 7.5, Granule exo inh 98.8*, B2AR ag 27.9, GRK2 aptamer HTS 0.0, NadD block -1.7 and Exocytosis CP01 7.1.
Screening C/C(=C/CCC(C)(O)C1CC[C@@]2(C)[C@@H]3CC=C4[C@@H](CC[C@H](O[C@H]5O[C@@H](CO)[C@H](O)[C@@H](O)[C@@H]5O)C4(C)C)[C@]3(C)C(=O)C[C@]12C)CO[C@@H]1O[C@H](CO)[C@@H](O)[C@H](O)[C@H]1O (some centres undefined) returned Granule exo inh -5.1, B2AR ag -2.6, GRK2 aptamer HTS 0.0 and NadD block -0.5.
For CCOCCc1nn2c(=O)cc(CSCC(=O)Nc3cc(C)cc(C)c3)nc2s1 the results were PP1 inh -1.5, Granule exo inh -8.5, B2AR ag -1.3, GRK2 aptamer HTS 0.0 and NadD block 3.8.
OCCN1CCN(c2cc(-c3ccc4ccccc4c3)nc3ccnn23)CC1 was read as Granule exo inh 59.1*, NadD block -1.6 and Exocytosis CP01 -12.1.
CCN(CC)CCOc1ccc(Br)cc1 was read as PP1 inh 0.1, Granule exo inh -6.7, B2AR ag 2.5, GRK2 aptamer HTS 0.0 and NadD block -2.8.
Screening Cc1ccccc1S(=O)(=O)Cc1ccc(C(=O)NC(C)c2ccccc2)o1 (centres undefined) returned PP1 inh -0.9, Granule exo inh 41.1, B2AR ag 3.7, GRK2 aptamer HTS 0.0 and NadD block -2.1.
